# Test results: the supplement of paper PMC8728848
# Many of the other results were omitted from the sample, so the strongest signals are more common in it than they were.
# How the values were obtained:
# Assay in all cases: glycan array binding signal (z-score within array); higher = stronger binding
# Conditions in all cases: glycan notation: IUPAC condensed, linker removed
# [1] = target: Fuc(a1-2)Gal6S(b1-4)Glc6S
# In short: (§1)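 Glycan array data were curated from 3228 arrays in the Consortium for Functional Glycomics database and kept only where the protein sequence was available. Glycan names were converted to IUPAC-condensed notation, and columns mapping to the same glycan were averaged. The binding signal is a within-array Z-score, averaged across arrays of the same protein sequence at different concentrations or buffers and across linkers. Negative Z-scores can be read as non-binding.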
# [2] = target: Fuc(a1-2)[Gal(a1-3)]Gal(b1-4)GlcNAc
# In short: as §1
# [3] = target: Fuc(a1-2)[GalNAc(a1-3)]Gal(b1-3)GlcNAc
# In short: as §1
# [4] = target: Fuc(a1-2)[GalNAc(a1-4)]Gal(b1-4)GlcNAc
# In short: as §1
# Fuc(a1-3)GlcNAc = target: Fuc(a1-3)GlcNAc
# In short: as §1
# [5] = target: Fuc(a1-3)[Gal(b1-4)]GlcNAc(b1-2)Man(a1-6)[Gal(b1-4)GlcNAc(b1-2)Man(a1-3)]Man(b1-4)GlcNAc(b1-4)GlcNAc
# In short: as §1
# Fuc(a1-4)GlcNAc = target: Fuc(a1-4)GlcNAc
# In short: as §1
# [6] = target: Gal(a1-3)[Gal(a1-4)]Gal(b1-4)GlcNAc
# In short: as §1
# Gal(a1-4)Gal(b1-4)Glc = target: Gal(a1-4)Gal(b1-4)Glc
# In short: as §1
# [7] = target: Gal(b1-4)GalNAc(a1-3)[Fuc(a1-2)]Gal(b1-4)GlcNAc
# In short: as §1
# Gal(b1-4)Glc = target: Gal(b1-4)Glc
# In short: as §1
# Gal(b1-4)Glc6S = target: Gal(b1-4)Glc6S
# In short: as §1
# [8] = target: GlcNAc(a1-3)Gal(b1-4)GlcNAc
# In short: as §1
# [9] = target: GlcNAc(a1-6)Gal(b1-4)GlcNAc
# In short: as §1
# Neu5Ac(a2-3)Gal = target: Neu5Ac(a2-3)Gal
# In short: as §1
# [10] = target: Neu5Ac(a2-3)Gal(b1-4)[Fuc(a1-3)]GlcNAc(b1-3)Gal(b1-4)GlcNAc
# In short: as §1
# [11] = target: Neu5Ac(a2-3)Gal(b1-4)[Fuc(a1-3)]GlcNAc(b1-6)[Gal(b1-3)]GalNAc
# In short: as §1
# [12] = target: Neu5Ac(a2-3)GalNAc(b1-4)GlcNAc
# In short: as §1
# Neu5Ac(a2-6)Gal(b1-4)Glc = target: Neu5Ac(a2-6)Gal(b1-4)Glc
# In short: as §1
# [13] = target: Neu5Ac(a2-6)Gal(b1-4)GlcNAc
# In short: as §1
# [14] = target: Neu5Ac(a2-6)Gal(b1-4)GlcNAc(b1-2)Man(a1-3)[Gal(b1-4)GlcNAc(b1-2)Man(a1-6)]Man(b1-4)GlcNAc(b1-4)GlcNAc
# In short: as §1
# [15] = target: Neu5Ac(a2-6)Gal(b1-4)GlcNAc(b1-2)Man(a1-3)[GlcNAc(b1-2)Man(a1-6)]Man(b1-4)GlcNAc(b1-4)GlcNAc
# In short: as §1
# [16] = target: Neu5Ac(a2-6)Gal(b1-4)GlcNAc(b1-2)Man(a1-3)[Neu5Ac(a2-6)Gal(b1-4)GlcNAc(b1-2)Man(a1-6)]Man(b1-4)GlcNAc(b1-4)GlcNAc
# In short: as §1
# [17] = target: Neu5Ac(a2-6)Gal(b1-4)GlcNAc(b1-2)Man(a1-6)[GlcNAc(b1-2)Man(a1-3)]Man(b1-4)GlcNAc(b1-4)GlcNAc
# In short: as §1
# [18] = target: Neu5Ac(a2-6)Gal(b1-4)GlcNAc6S
# In short: as §1
binder,measurement,setting,value
"SLR2P3F12 (Tachypleus tridentatus), TAL2_TACTR (protein) MEKGTPPTHDSDNWMGRAKKIGNGGWNQFQFLFFDPNGYLYAVSKDKLYKASPPQSDTDNWIARATEIGSGGWSGFKSLFFHPNGYLYAVHGQRLYKALPPVSNQD",glycan array binding signal (z-score),[1],-0.343
same,glycan array binding signal (z-score),[2],-0.417
same,glycan array binding signal (z-score),[3],0.556
same,glycan array binding signal (z-score),[4],2.01
same,glycan array binding signal (z-score),Fuc(a1-3)GlcNAc,-0.301
same,glycan array binding signal (z-score),[5],0.218
same,glycan array binding signal (z-score),Fuc(a1-4)GlcNAc,1.42
same,glycan array binding signal (z-score),[6],0.143
same,glycan array binding signal (z-score),Gal(a1-4)Gal(b1-4)Glc,-0.342
same,glycan array binding signal (z-score),[7],-0.208
same,glycan array binding signal (z-score),Gal(b1-4)Glc,2.75
same,glycan array binding signal (z-score),Gal(b1-4)Glc6S,-0.248
same,glycan array binding signal (z-score),[8],5.11
same,glycan array binding signal (z-score),[9],13.2
same,glycan array binding signal (z-score),Neu5Ac(a2-3)Gal,-0.415
same,glycan array binding signal (z-score),[10],-0.203
same,glycan array binding signal (z-score),[11],2.75
same,glycan array binding signal (z-score),[12],0.435
same,glycan array binding signal (z-score),Neu5Ac(a2-6)Gal(b1-4)Glc,-0.125
same,glycan array binding signal (z-score),[13],-0.317
same,glycan array binding signal (z-score),[14],-0.422
same,glycan array binding signal (z-score),[15],-0.235
same,glycan array binding signal (z-score),[16],0.131
same,glycan array binding signal (z-score),[17],1.27
same,glycan array binding signal (z-score),[18],0.194
